# Source: article PMC7862700, “An all-to-all approach to the identification of sequence-specific readers for epigenetic DNA modifications on cytosine”
# What was measured:
# Test in all cases: DAPPL (digital affinity profiling via proximity ligation, sequencing); 10 mM Tris-HCl pH 7.5, 50 mM NaCl, 1 mM DTT, 4% glycerol, room temperature, 30 min; GST-TFs on glutathione beads, 16-mer random dsDNA library, 0.1% formaldehyde crosslink after washing; high values mean tight binding
# FLI1 = molecular target: T1, FLI1 (Homo sapiens, UniProt Q01543 1-452); settings: protein: recombinant; tags: N-terminal GST; dsDNA, one strand shown
# T1 sequence: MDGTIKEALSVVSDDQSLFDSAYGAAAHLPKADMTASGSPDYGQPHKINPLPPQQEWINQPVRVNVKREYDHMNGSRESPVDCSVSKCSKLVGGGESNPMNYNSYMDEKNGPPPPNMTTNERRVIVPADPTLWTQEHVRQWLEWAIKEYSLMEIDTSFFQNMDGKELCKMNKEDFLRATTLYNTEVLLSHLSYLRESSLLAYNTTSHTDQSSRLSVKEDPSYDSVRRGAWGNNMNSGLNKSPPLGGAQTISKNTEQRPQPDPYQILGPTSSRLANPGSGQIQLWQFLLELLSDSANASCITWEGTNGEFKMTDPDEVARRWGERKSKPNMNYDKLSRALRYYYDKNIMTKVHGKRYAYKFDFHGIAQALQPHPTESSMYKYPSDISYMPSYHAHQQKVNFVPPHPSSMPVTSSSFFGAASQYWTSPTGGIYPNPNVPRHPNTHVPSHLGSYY
# How it was run: (§1)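 A tag-only sample was pooled with DNA-barcoded human transcription factors that had been expressed in yeast as GST fusions and captured on glutathione beads. The pools were incubated for 30 min at room temperature with 200 nmole of a random double-stranded 16-mer DNA library in Tris/NaCl/DTT/glycerol buffer, then washed, crosslinked with 0.1% formaldehyde, proximity-ligated (BsaI/T4 ligase, 1 h, 37 °C), PCR-amplified and sequenced on an Illumina NextSeq500. Binding signal is each hexamer's read frequency for a factor divided by its frequency for the tag-only sample.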
# ELK1 = molecular target: T2, ELK1 (Homo sapiens, UniProt P19419 1-428); settings: protein: recombinant; tags: N-terminal GST; dsDNA, one strand shown
# T2 sequence: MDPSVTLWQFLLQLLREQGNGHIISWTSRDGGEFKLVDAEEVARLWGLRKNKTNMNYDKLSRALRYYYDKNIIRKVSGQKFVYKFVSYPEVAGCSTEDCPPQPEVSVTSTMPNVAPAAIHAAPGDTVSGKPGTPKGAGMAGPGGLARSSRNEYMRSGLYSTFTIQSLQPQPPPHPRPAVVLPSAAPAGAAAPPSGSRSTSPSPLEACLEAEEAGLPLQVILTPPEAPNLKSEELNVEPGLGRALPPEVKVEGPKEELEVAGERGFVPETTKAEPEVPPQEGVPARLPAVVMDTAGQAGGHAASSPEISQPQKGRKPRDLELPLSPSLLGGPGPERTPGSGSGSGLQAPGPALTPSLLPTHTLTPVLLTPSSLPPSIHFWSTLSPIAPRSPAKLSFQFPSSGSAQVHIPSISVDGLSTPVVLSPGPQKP
# How it was run: as §1
# GABPA = molecular target: T3, GABPA (Homo sapiens, UniProt Q06546 1-454); settings: protein: recombinant; tags: N-terminal GST; dsDNA, one strand shown
# T3 sequence: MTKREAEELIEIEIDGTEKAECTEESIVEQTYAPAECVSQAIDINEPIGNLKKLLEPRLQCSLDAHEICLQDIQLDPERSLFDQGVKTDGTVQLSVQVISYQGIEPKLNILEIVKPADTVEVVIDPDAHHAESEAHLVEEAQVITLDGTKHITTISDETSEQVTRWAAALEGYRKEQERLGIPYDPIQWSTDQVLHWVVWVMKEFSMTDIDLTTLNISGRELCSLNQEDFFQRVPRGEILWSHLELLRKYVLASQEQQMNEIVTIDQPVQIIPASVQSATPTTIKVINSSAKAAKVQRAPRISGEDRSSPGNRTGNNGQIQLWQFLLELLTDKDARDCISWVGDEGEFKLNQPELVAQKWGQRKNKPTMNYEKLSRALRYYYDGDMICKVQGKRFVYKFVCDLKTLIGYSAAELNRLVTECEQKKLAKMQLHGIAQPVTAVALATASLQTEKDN
# How it was run: as §1
# ERG = molecular target: T4, ERG (Homo sapiens, UniProt P11308 1-479); settings: protein: recombinant; tags: N-terminal GST; dsDNA, one strand shown
# T4 sequence: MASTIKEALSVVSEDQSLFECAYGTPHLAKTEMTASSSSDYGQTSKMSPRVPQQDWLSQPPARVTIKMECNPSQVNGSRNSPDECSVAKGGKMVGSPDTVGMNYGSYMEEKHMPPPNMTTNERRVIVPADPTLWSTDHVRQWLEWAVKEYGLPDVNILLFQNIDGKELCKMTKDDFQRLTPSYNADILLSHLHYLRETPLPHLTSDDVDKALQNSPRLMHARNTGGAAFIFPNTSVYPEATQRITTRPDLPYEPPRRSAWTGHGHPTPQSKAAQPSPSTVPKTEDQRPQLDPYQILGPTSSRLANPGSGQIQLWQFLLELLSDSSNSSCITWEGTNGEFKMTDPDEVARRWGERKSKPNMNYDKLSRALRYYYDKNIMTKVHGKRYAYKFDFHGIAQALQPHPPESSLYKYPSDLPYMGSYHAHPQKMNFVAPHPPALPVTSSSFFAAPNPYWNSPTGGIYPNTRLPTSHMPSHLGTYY
# How it was run: as §1
# ELF1 = ELF1 (Homo sapiens, UniProt P32519 1-619); settings: protein: recombinant; tags: N-terminal GST; dsDNA, one strand shown
# Chain of ELF1 (P32519 whole entry): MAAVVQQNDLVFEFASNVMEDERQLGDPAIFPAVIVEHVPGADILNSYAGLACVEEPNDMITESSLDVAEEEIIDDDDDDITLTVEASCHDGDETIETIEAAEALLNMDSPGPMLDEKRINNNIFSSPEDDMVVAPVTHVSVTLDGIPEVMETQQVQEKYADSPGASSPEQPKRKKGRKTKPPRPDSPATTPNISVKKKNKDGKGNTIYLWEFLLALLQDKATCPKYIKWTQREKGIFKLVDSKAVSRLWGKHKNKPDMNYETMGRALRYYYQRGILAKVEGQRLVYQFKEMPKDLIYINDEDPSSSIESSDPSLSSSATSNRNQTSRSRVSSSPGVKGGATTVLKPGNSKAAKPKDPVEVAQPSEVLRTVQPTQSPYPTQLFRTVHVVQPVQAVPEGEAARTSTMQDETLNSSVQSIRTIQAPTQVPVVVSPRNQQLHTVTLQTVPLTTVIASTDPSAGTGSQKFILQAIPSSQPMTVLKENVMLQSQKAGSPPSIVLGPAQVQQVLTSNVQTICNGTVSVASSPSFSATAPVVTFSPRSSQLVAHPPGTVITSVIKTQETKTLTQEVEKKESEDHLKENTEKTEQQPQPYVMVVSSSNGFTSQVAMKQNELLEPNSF
# How it was run: as §1
# EHF = molecular target: T5, EHF (Homo sapiens, UniProt Q9NZC4 1-300); settings: protein: recombinant; tags: N-terminal GST; dsDNA, one strand shown
# T5 sequence: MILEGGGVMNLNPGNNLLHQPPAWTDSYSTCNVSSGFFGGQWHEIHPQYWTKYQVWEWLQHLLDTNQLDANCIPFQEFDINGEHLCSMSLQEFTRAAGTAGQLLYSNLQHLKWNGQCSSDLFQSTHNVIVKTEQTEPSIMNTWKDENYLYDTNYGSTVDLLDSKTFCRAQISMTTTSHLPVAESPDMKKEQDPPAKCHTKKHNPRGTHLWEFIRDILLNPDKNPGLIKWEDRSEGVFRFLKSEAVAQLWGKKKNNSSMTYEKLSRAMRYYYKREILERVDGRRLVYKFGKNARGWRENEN
# How it was run: as §1
# SPI1 = SPI1 (Homo sapiens, UniProt P17947 1-270); settings: protein: recombinant; tags: N-terminal GST; dsDNA, one strand shown
# How it was run: as §1
# SPIB = SPIB (Homo sapiens, UniProt Q01892 1-262); settings: protein: recombinant; tags: N-terminal GST; dsDNA, one strand shown
# Chain of SPIB (Q01892 whole entry): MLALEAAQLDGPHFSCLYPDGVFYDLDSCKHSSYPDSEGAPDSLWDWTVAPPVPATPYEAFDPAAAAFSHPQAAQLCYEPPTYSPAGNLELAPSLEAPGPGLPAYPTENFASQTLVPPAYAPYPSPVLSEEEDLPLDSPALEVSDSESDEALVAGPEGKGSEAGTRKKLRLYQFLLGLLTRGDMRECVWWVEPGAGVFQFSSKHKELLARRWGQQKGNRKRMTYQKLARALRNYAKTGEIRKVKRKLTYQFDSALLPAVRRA
# How it was run: as §1
# ELK3 = molecular target: T6, ELK3 (Homo sapiens, UniProt P41970 1-407); settings: protein: recombinant; tags: N-terminal GST; dsDNA, one strand shown
# T6 sequence: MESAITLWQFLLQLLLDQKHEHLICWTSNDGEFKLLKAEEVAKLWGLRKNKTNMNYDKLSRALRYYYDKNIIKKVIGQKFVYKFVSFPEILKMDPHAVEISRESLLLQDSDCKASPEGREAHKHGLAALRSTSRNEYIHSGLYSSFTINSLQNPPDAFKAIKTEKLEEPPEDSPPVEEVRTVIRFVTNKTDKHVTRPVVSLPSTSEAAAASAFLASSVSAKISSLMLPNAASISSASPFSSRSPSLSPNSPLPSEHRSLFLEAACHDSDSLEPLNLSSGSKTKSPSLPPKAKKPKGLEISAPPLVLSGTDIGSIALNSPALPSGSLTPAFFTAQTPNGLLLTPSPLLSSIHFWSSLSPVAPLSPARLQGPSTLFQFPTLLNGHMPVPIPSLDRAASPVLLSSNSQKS
# How it was run: as §1
# FEV = molecular target: T7, FEV (Homo sapiens, UniProt Q99581 1-238); settings: protein: recombinant; tags: N-terminal GST; dsDNA, one strand shown
# T7 sequence: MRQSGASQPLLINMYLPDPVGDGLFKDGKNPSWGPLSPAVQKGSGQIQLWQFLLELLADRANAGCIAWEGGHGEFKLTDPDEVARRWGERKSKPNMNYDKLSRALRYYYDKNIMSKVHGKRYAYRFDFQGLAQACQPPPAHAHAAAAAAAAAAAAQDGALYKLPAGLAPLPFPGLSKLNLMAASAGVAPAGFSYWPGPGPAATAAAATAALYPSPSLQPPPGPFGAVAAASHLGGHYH
# How it was run: as §1
# ETV5 = ETV5 (Homo sapiens, UniProt P41161 1-510); settings: protein: recombinant; tags: N-terminal GST; dsDNA, one strand shown
# Chain of ETV5 (P41161 whole entry): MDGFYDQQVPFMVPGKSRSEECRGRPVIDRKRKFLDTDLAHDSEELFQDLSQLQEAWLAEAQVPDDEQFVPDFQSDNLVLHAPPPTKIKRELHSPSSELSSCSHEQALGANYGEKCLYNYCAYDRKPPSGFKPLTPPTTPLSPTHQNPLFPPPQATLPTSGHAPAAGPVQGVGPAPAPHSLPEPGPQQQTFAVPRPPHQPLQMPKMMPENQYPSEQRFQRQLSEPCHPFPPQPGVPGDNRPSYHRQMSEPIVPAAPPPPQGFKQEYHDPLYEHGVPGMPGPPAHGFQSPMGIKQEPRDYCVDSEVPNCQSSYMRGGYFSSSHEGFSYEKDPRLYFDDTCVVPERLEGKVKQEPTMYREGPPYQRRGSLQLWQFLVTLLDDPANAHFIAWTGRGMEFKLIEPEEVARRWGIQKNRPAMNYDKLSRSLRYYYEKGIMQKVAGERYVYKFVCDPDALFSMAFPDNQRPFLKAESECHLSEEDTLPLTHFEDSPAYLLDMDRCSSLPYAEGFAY
# How it was run: as §1
# HSF1 = HSF1 (Homo sapiens, UniProt Q00613 1-529); settings: protein: recombinant; tags: N-terminal GST; chain copies: 3; dsDNA, one strand shown
# Chain of HSF1 (Q00613 whole entry): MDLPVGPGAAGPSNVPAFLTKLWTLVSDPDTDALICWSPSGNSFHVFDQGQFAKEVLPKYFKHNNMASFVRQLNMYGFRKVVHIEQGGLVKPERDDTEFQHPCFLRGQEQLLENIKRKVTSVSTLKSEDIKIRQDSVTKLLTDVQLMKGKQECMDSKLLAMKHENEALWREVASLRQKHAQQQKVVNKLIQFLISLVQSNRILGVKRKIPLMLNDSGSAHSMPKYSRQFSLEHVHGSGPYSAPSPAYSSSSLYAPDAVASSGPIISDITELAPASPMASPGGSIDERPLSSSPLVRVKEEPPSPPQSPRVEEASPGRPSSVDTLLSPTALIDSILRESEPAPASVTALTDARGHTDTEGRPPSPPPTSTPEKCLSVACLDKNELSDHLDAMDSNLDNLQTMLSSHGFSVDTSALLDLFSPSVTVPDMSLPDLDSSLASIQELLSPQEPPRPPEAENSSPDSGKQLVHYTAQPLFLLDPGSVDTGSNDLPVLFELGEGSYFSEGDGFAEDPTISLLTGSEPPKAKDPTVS
# How it was run: as §1
# SPIC = molecular target: T8, SPIC (Homo sapiens, UniProt Q8N5J4 1-248); settings: protein: recombinant; tags: N-terminal GST; dsDNA, one strand shown
# T8 sequence: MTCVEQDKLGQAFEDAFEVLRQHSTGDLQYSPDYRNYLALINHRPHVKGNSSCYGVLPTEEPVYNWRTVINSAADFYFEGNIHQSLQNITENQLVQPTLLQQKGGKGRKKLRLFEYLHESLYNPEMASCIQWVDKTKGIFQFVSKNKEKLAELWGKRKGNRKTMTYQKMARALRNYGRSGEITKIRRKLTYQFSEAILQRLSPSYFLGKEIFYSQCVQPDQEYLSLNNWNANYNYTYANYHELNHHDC
# How it was run: as §1
# ELF4 = ELF4 (Homo sapiens, UniProt Q99607 1-663); settings: protein: recombinant; tags: N-terminal GST; dsDNA, one strand shown
# Chain of ELF4 (Q99607 whole entry): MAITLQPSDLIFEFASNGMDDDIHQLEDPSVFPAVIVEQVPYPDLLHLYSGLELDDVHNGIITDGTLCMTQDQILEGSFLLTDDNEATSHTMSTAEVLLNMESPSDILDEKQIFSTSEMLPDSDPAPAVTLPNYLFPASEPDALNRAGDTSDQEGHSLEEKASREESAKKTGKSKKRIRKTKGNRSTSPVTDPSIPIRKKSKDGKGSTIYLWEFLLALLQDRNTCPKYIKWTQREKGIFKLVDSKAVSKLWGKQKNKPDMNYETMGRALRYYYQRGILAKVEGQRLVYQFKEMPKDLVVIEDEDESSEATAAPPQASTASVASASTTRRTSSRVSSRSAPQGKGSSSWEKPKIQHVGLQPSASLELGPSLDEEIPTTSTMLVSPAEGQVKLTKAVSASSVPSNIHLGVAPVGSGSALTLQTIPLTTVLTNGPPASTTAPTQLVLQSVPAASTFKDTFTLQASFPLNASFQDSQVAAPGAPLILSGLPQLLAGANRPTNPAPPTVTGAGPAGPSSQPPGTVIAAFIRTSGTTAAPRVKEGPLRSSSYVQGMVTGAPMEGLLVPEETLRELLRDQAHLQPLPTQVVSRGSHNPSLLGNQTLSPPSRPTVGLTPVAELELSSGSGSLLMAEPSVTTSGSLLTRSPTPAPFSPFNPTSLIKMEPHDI
# How it was run: as §1
# ELK4 = molecular target: T9, ELK4 (Homo sapiens, UniProt P28324-2 1-405); settings: protein: recombinant; tags: N-terminal GST; dsDNA, one strand shown
# T9 sequence: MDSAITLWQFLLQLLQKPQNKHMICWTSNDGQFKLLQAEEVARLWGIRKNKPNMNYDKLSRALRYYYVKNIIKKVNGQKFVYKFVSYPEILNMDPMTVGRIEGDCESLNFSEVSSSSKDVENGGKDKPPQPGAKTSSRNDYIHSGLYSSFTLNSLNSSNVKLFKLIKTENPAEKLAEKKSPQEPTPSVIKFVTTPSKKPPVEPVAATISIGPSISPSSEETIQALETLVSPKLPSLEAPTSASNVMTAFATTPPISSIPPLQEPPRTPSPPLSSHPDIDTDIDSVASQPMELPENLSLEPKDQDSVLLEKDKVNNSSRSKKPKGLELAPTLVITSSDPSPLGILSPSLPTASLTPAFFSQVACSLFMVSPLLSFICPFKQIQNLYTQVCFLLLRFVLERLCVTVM
# How it was run: as §1
# ETV2 = molecular target: T10, ETV2 (Homo sapiens, UniProt O00321 1-342); settings: protein: recombinant; tags: N-terminal GST; dsDNA, one strand shown
# T10 sequence: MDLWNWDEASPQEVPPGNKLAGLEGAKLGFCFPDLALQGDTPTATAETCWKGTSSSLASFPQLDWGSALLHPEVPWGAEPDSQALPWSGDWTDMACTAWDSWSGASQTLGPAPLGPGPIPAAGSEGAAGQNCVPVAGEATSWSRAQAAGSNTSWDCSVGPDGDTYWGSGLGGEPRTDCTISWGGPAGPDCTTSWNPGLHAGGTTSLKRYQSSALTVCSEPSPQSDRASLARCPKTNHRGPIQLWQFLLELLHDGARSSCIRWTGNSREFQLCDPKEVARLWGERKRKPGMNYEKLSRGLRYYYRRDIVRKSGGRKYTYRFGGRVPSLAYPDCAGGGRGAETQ
# How it was run: as §1
# ELF3 = molecular target: T11, ELF3 (Homo sapiens, UniProt P78545 1-371); settings: protein: recombinant; tags: N-terminal GST; dsDNA, one strand shown
# T11 sequence: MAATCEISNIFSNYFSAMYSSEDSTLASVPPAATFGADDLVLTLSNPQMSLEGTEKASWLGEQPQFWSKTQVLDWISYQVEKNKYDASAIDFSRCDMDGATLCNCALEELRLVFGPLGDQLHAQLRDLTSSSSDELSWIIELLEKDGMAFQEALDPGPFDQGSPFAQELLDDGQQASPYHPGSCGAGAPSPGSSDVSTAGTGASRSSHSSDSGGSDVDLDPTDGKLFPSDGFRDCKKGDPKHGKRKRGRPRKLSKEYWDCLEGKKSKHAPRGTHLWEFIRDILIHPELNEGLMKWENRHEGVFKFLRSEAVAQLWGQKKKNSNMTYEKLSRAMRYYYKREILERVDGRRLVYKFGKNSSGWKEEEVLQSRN
# How it was run: as §1
# CRX = CRX (Homo sapiens, UniProt O43186 1-299); settings: protein: recombinant; tags: N-terminal GST; dsDNA, one strand shown
# Chain of CRX (O43186 whole entry): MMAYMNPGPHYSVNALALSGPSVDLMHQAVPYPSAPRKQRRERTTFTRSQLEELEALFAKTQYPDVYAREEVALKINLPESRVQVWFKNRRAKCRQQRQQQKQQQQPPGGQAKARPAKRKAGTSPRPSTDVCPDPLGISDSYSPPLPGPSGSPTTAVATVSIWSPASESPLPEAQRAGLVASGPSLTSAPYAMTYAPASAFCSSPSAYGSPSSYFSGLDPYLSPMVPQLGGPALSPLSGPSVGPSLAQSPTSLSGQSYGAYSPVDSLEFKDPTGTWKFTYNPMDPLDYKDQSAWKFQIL
# How it was run: as §1
# ETV1 = ETV1 (Homo sapiens, UniProt P50549 1-477); settings: protein: recombinant; tags: N-terminal GST; dsDNA, one strand shown
# Chain of ETV1 (P50549 whole entry): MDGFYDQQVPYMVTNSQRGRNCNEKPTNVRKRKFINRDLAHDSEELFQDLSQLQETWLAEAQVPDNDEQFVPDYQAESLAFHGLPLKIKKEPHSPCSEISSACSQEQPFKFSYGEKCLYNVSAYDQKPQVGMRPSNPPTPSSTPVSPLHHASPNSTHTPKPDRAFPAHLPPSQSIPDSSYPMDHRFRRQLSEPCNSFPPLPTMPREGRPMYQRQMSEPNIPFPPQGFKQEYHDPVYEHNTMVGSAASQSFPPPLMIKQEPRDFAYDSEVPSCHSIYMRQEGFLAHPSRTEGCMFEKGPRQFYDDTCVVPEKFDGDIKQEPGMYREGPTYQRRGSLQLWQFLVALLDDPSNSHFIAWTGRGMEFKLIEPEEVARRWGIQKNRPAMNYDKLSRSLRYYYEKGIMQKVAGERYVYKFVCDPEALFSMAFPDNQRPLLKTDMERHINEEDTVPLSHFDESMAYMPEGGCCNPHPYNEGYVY
# How it was run: as §1
sequence,measurement,setting,value
CCCTCT,binding signal,FLI1,"1.31 fold enrichment (6-mer frequency, TF over GST control)"
same,binding signal,ELK1,"1.43 fold enrichment (6-mer frequency, TF over GST control)"
same,binding signal,GABPA,"1.37 fold enrichment (6-mer frequency, TF over GST control)"
same,binding signal,ERG,"1.25 fold enrichment (6-mer frequency, TF over GST control)"
same,binding signal,ELF1,"1.28 fold enrichment (6-mer frequency, TF over GST control)"
same,binding signal,EHF,"1.3 fold enrichment (6-mer frequency, TF over GST control)"
same,binding signal,SPI1,"1.28 fold enrichment (6-mer frequency, TF over GST control)"
same,binding signal,SPIB,"1.56 fold enrichment (6-mer frequency, TF over GST control)"
same,binding signal,ELK3,"1.51 fold enrichment (6-mer frequency, TF over GST control)"
same,binding signal,FEV,"1.35 fold enrichment (6-mer frequency, TF over GST control)"
same,binding signal,ETV5,"1.33 fold enrichment (6-mer frequency, TF over GST control)"
same,binding signal,HSF1,"1.29 fold enrichment (6-mer frequency, TF over GST control)"
same,binding signal,SPIC,"1.14 fold enrichment (6-mer frequency, TF over GST control)"
same,binding signal,ELF4,"1.46 fold enrichment (6-mer frequency, TF over GST control)"
same,binding signal,ELK4,"1.6 fold enrichment (6-mer frequency, TF over GST control)"
same,binding signal,ETV2,"1.32 fold enrichment (6-mer frequency, TF over GST control)"
same,binding signal,ELF3,"1.34 fold enrichment (6-mer frequency, TF over GST control)"
same,binding signal,CRX,"1.36 fold enrichment (6-mer frequency, TF over GST control)"
same,binding signal,ETV1,"1.25 fold enrichment (6-mer frequency, TF over GST control)"
